Rows were chosen to be rich in hits. Some 4.7% of all compounds tested hit in one or more screens of this group.
tim23-1 inh = inhibits growth of tim23-1 mutant yeast | hit rate 1.3% among 330,000 | AID 463212 | inhibition, % at 20 µM | S. cerevisiae tim23-1 growth, BacTiter-Glo luminescence, 24 h;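 active means growth inhibition of the mutant yeast at or above 50%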;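 further: temperature-sensitive mutant grown at 25 °C; plate controls were DMSO-treated mutant yeast for no effect and medium wells lacking yeast for full effect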
SKKanGAS inh = inhibitors of SKKanGAS S. pyogenes growth in kanamycin (SK-promoter or general growth effect); hit rate 1.3% among 300,000; BacTiter-Glo, 6 h; inhibition, % at 7.5 µM; AID 1662;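 active means mean replicate score, as percent of positive control median, at least 50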;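 further: strain carries kanamycin resistance gene driven by streptokinase promoter and grows in 40 µg/ml kanamycin; loss of luminescence reflects streptokinase promoter inhibition or plain growth inhibition; 0% = median of DMSO wells and 100% = positive control at its reference dose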
tim10-1 inh = growth inhibitors of tim10-1 mutant yeast; AID 463190; S. cerevisiae tim10-1 ts strain growth, BacTiter-Glo, 24 h; inhibition, % at 20 µM; hit rate 2.2% among 330,000;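 active means inhibition of at least 40%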;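 further: mutant grown at 25 °C; 0% = DMSO wells with yeast and 100% = wells holding no yeast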
PfHsp90 yeast 2 = growth inhibition of yeast expressing Plasmodium Hsp90; AID 504621; hit rate 0.32% among 310,000; S. cerevisiae expressing PfHsp90, BacTiter-Glo ATP, 48 h; yeast lacking PDR1 and PDR3 efflux regulators; inhibition, % at 9.4 µM;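 active means every replicate shows inhibition above about 80%, whatever the replicate mean, limit read from the data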;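 further: 0% = DMSO neutral controls and 100% = 20 µM radicicol positive controls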
ATG4B inh = blocks human ATG4B protease cleavage of LC3 substrate; Q9Y4P1; hit rate 0.51% among 340,000; ATG4B cleavage of LC3-PLA2, NBD-HPC fluorescence, 1 h; inhibition, % at 8.33 µM; AID 504462; in the data active means inhibition above about 40%
Target sequence (Q9Y4P1 whole entry, looked up): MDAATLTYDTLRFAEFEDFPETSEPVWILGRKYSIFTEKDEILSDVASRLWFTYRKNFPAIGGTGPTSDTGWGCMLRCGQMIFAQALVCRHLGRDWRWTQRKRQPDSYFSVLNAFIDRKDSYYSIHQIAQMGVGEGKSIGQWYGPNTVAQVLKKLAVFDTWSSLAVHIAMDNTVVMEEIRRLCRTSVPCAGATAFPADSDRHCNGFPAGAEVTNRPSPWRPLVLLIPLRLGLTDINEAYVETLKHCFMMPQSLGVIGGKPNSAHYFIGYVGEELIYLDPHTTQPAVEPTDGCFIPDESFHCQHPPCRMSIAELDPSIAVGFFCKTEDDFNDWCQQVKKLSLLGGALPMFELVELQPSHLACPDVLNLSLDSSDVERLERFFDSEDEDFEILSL
TIM10 inh = inhibits growth of TIM10 yeast strain; S. cerevisiae TIM10 strain growth, BacTiter-Glo luminescence, 24 h; inhibition, % at 10 µM; hit rate 1.4% among 330,000; AID 463195;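 active means inhibition of 40% or more at the single tested concentration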;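 further: wild-type TIM10 isogenic control strain grown at permissive 25 °C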
tim10-1 conf = confirmation of tim10-1 mutant yeast growth inhibitors. shares compounds with tim10-1 inh. S. cerevisiae tim10-1 ts strain growth, BacTiter-Glo, 24 h. inhibition, % at 20 µM. hit rate 56% among 7,400. AID 463213;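 active means inhibition of yeast growth at or above a set limit in either of two repeat tests at 20 µM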;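 further: tim10-1 mutant grown at permissive 25 °C to find synthetic lethal compounds; 0% = DMSO yeast wells and 100% = medium wells without yeast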
TIM10 conf = TIM10 yeast growth inhibition, confirmed; shares compounds with TIM10 inh; S. cerevisiae tim10 strain growth, BacTiter-Glo luminescence, 24 h; inhibition, % at 10 µM; hit rate 63% among 4,600; AID 463215;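 active means inhibition of yeast growth at or above a set limit in either of two replicates at 10 µM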;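 further: this counterscreen used the strain with wild-type TIM10; 0% = yeast with DMSO and 100% = medium wells lacking yeast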
An asterisk follows results filed as active; nt = not tested or not shown.

SMILES	tim23-1 inh	SKKanGAS inh	tim10-1 inh	PfHsp90 yeast 2	ATG4B inh	TIM10 inh	tim10-1 conf	TIM10 conf
CC(/C=N/n1c(C2CCCCC2)n[nH]c1=S)=C\c1ccccc1	38	46	48*	-29	20	49*	19	31*
CN(C)CC/C=C1/c2ccccc2Sc2c(O)cc(Cl)cc21	12	-2	38	4	37	18	nt	nt
O=S(=O)(c1ccccc1)c1ccc(NCc2ccco2)cc1	46	-4	43*	-53	7	42*	38*	39*
O=C(/C=C/c1ccccc1)NC(=S)NNC(=O)c1cccnc1	-8	15	23	-3	-4	23	nt	nt
CCOC(=O)c1c(NC(=O)CSc2nnc(-c3cccnc3)o2)sc(C(C)=O)c1C	-2	9	12	nt	-7	16	nt	nt
COc1cc(NC(=O)c2ccc([N+](=O)[O-])o2)ccc1NC(=O)c1ccco1	46	6	46*	11	-12	47*	45*	60*
CC(=O)Nc1ccc(-c2csc(NC(=O)C3=COCCO3)n2)cc1	12	-6	14	nt	7	3	nt	nt
N#Cc1c(-c2ccccc2)cc(C2CC2)nc1SCC(=O)O	33	1	22	-19	-9	-7	nt	nt
CCc1ccc(C(C(=O)NC2CCCC2)N(C(=O)c2csnn2)C2CC2)cc1 (stereo not given)	9	19	19	-6	2	5	nt	nt
CCN1CCc2nc(NC(=O)c3ccc4c(c3)OCCO4)sc2C1	21	3	-5	5	-11	1	nt	nt
CC(C)Oc1ccc(Cc2cnc(N)nc2N)cc1	8	20	10	-25	-6	12	nt	nt
COc1cccc(NC(=O)CSc2nnc(Cc3ccc(C)cc3)c(=O)n2N)c1	6	-1	3	nt	-15	-8	nt	nt
Nc1c(C(=O)c2ccccc2)oc2ccc(Br)cc12	29	-8	45*	-35	-16	52*	18	33*
CCn1c2ccccc2c2cc(/C=N/n3cn[nH]c3=S)ccc21	37	12	51*	4	-5	48*	35*	49*
C=C1C(=O)C=C2CN(C(=O)c3ccccc3)[C@@](Cc3ccc(F)cc3)(C(=O)OC)[C@@H]12	49	-9	61*	3	2	48*	52*	51*
COc1ccc(-c2nnc(NC(=O)C(C)C)s2)c(OC)c1	23	-10	6	-3	-4	2	nt	nt
CC(NC(=O)/C(C#N)=C/c1ccc([N+](=O)[O-])o1)c1ccccc1 (stereo not given)	-71	57*	50*	-6	-9	62*	23	93*
O=[N+]([O-])c1ccc(S(=O)(=O)c2cccc(C(F)(F)F)c2)nc1	46	6	75*	81*	-10	75*	74*	66*
O=C(CCN1CCN(CCO)CC1)Nc1ccc(F)c(F)c1	7	1	7	-12	-5	-7	nt	nt
CC1(C)C(=O)C2(CCCCC2)C(=O)OC1c1ccc(O)cc1 (stereo not given)	49	-1	46*	19	7	44*	38*	42*
Cc1ccccc1NC(NC(=O)c1cccs1)C(Cl)(Cl)Cl (stereo not given)	31	40	43*	20	-1	47*	49*	51*
COc1ccccc1CSc1nc2c(c(=O)n(C)c(=O)n2C)n1C	8	1	13	-13	-6	12	nt	nt
Cc1noc(C)c1C(=O)Nc1nc(C23CC4CC(CC(C4)C2)C3)cs1	44	9	52*	-20	6	48*	38*	39*
Nn1c(Nc2ccccc2)nc2sc3c(c2c1=O)CCCC3	23	-3	45*	8	-6	51*	24	25
Cc1c(C(=O)OCC(=O)Nc2ccc(N3CCOCC3)cc2)oc2ccccc12	-10	3	-16	-3	-9	14	nt	nt
SMILES	tim23-1 inh	SKKanGAS inh	tim10-1 inh	PfHsp90 yeast 2	ATG4B inh	TIM10 inh	tim10-1 conf	TIM10 conf
O=C(NNC(=S)NCc1ccccc1)c1ccccc1OC(F)F	22	-1	17	-31	-2	12	nt	nt
Cc1cc(=O)n2nc(-c3ccccc3)sc2n1	3	-8	8	31	-2	-13	nt	nt
CCOC(=O)C1=NN(c2ccccc2C)C2=NC(C)=C(C(=O)OC)C(c3cccs3)N12 (stereo not given)	37	0	41*	nt	7	42*	18	20
Cc1nc(C#N)c(NCc2ccc3c(c2)OCO3)o1	5	-9	-11	20	-6	-3	nt	nt
O=Cc1ccc([B-](F)(F)F)s1	nt	nt	nt	25	1	nt	nt	nt
COc1ccc(OCC(=O)Nc2ccc(N3CCOCC3)c(Cl)c2)cc1	26	6	17	-9	10	11	nt	nt
COC(=O)c1c(N2C(=O)CC(Sc3ccccc3C(=O)O)C2=O)sc2c1CCCC2 (stereo not given)	26	5	46*	-1	0	46*	47*	17
Cc1ccc(C(CC(=O)N2CCCC2)c2ccccc2)c(O)c1C (stereo not given)	32	4	41*	8	-1	72*	14	33*
CC12CC3CC(C)(C1)CC(C(=O)NC1=NCCS1)(C3)C2	41	39	46*	3	-2	49*	28	35*
Cc1ccc(O)c(C(=O)/C=C/c2ccc3c(c2)OCCO3)c1	41	-8	55*	15	-4	59*	54*	50*
Cc1ccccc1NC(=O)c1ccc(CN2CC(=O)N3CCCCC3C2=O)cc1 (stereo not given)	12	3	3	-41	-7	-13	nt	nt
CC(=O)N1N=C(N)SC1c1cccc([N+](=O)[O-])c1 (stereo not given)	16	4	8	-34	-12	-11	nt	nt
C[C@H](NC(=O)OC(C)(C)C)c1nnc(SCC(=O)Nc2cccc(Cl)c2)o1	5	4	17	-4	-11	3	nt	nt
O=C1/C(=C/c2ccncc2)CCc2ccccc21	47	21	50*	9	23	45*	56*	55*
CCN(CC)CCN(C(=O)c1ccc(S(=O)(=O)N(C)C2CCCCC2)cc1)c1nc2ccc(OC)cc2s1	42	33	59*	0	2	48*	42*	38*
C=C(C)CN1C(=O)c2ccccc2C1=O	-3	-4	-9	-13	3	-12	nt	nt
CCn1c(-c2ccccc2O)n[nH]c1=S	3	2	-7	11	7	-3	nt	nt
O=C1NN(c2cccc(Br)c2)C(=O)/C1=C\c1ccccc1	34	3	-47	-11	4	2	nt	nt

Screening results deposited in PubChem by several laboratories.
